Data published in PubChem BioAssay AID720504 (National Center for Advancing Translational Sciences (NCATS), 2013).
The campaign covered roughly 360,000 compounds. About 10,000 (2.8%) were called active. About 4% were inconclusive and are not listed. The call rests on the fitted dose curve; in most records, active means well fitted inhibition curve with a large enough effect; inconclusive means small, poorly fitted or top-dose-only effect; inactive means flat fitted curve, though single readings scatter. The list comes from a sample in which actives are over-represented; it also holds similar structures and randomly drawn compounds.

Target: Serine/threonine-protein kinase PLK1 (Homo sapiens) (UniProt P53350)
Sequence (P53350 whole entry, looked up, the tested form may be a part): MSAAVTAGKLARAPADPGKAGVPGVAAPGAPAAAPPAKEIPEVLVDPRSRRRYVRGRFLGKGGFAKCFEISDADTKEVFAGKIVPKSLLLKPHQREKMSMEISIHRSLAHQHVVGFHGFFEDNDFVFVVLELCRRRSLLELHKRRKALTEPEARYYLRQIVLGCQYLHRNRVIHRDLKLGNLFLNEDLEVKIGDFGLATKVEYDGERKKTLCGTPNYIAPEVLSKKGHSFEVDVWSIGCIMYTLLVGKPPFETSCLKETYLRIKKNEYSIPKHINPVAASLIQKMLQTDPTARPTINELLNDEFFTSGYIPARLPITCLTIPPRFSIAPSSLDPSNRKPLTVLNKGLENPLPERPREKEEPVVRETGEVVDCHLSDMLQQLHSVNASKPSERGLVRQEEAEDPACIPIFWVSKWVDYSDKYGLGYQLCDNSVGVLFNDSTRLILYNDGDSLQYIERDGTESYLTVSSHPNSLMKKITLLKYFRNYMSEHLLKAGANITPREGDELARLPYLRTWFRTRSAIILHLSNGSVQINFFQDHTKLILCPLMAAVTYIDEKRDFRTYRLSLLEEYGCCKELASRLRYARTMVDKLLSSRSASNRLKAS
Assay: qHTS for Inhibitors of PLK1-PDB (polo-like kinase 1 - polo-box domain): Primary Screen; further: nearly all actives have a fitted effect of over 65% in size; on max response, negative = inhibition: series mostly up to about 57 µM
Conditions: Plk1 PBD binding of FITC phosphopeptide, fluorescence polarization
On the % scale 0 is the no-effect control and ±100 the full control effect; potency means the concentration at half of the fitted maximal effect.

SMILES	max response, negative = inhibition	Potency
CS(=O)(=O)c1ccc(Cl)c(NC(=O)Nc2ccccc2)c1	–	23.8 µM (active)
CCOC(=O)C(NC(C)=O)C(=O)Nc1ccc(OC)cc1 (configuration not stated)	-7.21% (inactive)	–
O=C1CSC(=S)N1c1ccc(O)cc1	1.87% (inactive)	–
CN1CCN(C(=O)c2ccc(-c3ccc(Br)cc3)o2)CC1	-2.57% (inactive)	–
CC(=O)Oc1ccc(Cn2c(C)c(C(=O)NCc3ccc(C#N)cc3)sc2=O)cc1	-2.92% (inactive)	–
C[C@H]1COc2cc(N3CCSCC3)ccc2S(=O)(=O)N1	-1.34% (inactive)	–
Cc1sc(NC(=O)C2C3CCC(O3)C2C(=O)O)c(C(=O)OC(C)C)c1-c1ccc(Cl)cc1 (configuration not stated)	–	7.52 µM (active)
O=C(/C=C/c1cc2c(cc1Br)OCO2)NCc1ccc(Cl)cc1	-5.95% (inactive)	–
O=C(Oc1ccc(F)cc1)N1CCOCC1	-11.5% (inactive)	–
CS(=O)(=O)N1CCCCC1c1cc(C(=O)NCc2ccccc2)no1 (configuration not stated)	-4.51% (inactive)	–
CC1(C(=O)NCc2ccc3c(c2)OCO3)CCN1C(=O)Cc1cccs1 (configuration not stated)	10.1% (inactive)	–
C=CCn1c(SCCOc2ccc(OC)cc2)nnc1C(NC(=O)c1ccc(OC)cc1)C(C)C (configuration not stated)	-13.7% (inactive)	–
CCOC(=O)Nc1sc(C(=O)N(C)C)c(C)c1C(=O)OCC	-6.39% (inactive)	–
COc1ccc(NC(=O)c2cc(=O)[nH]c3ccccc23)cc1S(=O)(=O)N1CCOCC1	-1.4% (inactive)	–
CC(=O)c1cccc(-c2cnc3c(NC=O)cc(-c4ccc(N(C)C)cc4)cn23)c1	-10.2% (inactive)	–
Cc1ccc(C(=O)c2c(NC(=O)c3ccccc3)sc(C)c2C)cc1	–	11.9 µM (active)
Cc1ccc(S(=O)(=O)N[C@H](CO)C(C)C)cc1	-4.56% (inactive)	–
CN1C(=O)/C(=C\c2cc(Br)cs2)c2ccccc21	9.61% (inactive)	–
S=C(c1ccc(-c2ccccc2)o1)N1CCCCC1	–	9.47 µM (active)
Cc1sc(NC(=O)C2=COCCO2)c(C#N)c1C	–	11.9 µM (active)
O=C(CC(n1cncn1)C(Cl)(Cl)Cl)c1ccc([N+](=O)[O-])cc1 (configuration not stated)	–	23.8 µM (active)
Cc1coc2c(O)cc3c(c12)OC1(N2CCCCC2)C(=O)NCCCC31 (configuration not stated)	–	15 µM (active)

SMILES	max response, negative = inhibition	Potency
Cc1ccc(C(=O)NCCc2nnc(SCC(=O)Nc3cccc(C(=O)O)c3)n2C)cc1	1.64% (inactive)	–
COc1ccc([C@H]2C[C@@H](n3cc(COC(=O)c4ccccc4)nn3)[C@H](O)CN2C(=O)c2cccs2)cc1	-9.99% (inactive)	–
Cc1nc(C(F)(F)F)ccc1C(=O)N1CCC1(C)C(=O)NS(=O)(=O)c1ccccc1Cl (configuration not stated)	-15.4% (inactive)	–
COC(=O)CNC(=O)c1ccccc1[N+](=O)[O-]	-2.66% (inactive)	–
COCCNC(=O)C1C(=O)Nc2ccccc2C(=O)N1c1ccc2c(c1)OCCO2 (configuration not stated)	-3.12% (inactive)	–
CC1C(=O)N(Cc2cn(Cc3ccco3)nn2)CCS(=O)(=O)N1Cc1ccc(-c2cccc(CO)c2)cc1 (configuration not stated)	-3.83% (inactive)	–
CCN1C(=O)N[C@@H](c2ccccc2)C(C(=O)OC)=C1C	-12.3% (inactive)	–
CC1(C)OC(=O)C2=C(C[C@@H](C3CC3)O[C@H]2CCc2cccc(Cl)c2)O1	4.74% (inactive)	–
Cc1cccc(C(=O)OCC(=O)Nc2sccc2C(N)=O)c1C	4.89% (inactive)	–
COc1ccc(S(=O)(=O)N2CCC(C(=O)NCCC(=O)Nc3ccccc3OC)CC2)cc1	2.5% (inactive)	–
O=[N+]([O-])c1ccc(N2CCSCC2)cc1O	2.23% (inactive)	–
COc1cc(OC)c(C(=O)N2CCCC2)cc1OC	-4.54% (inactive)	–
O=C(Nc1ccc(Cl)cn1)c1ccccc1-c1ccccc1	-6.02% (inactive)	–
Cc1ccc(NC(=O)c2ccco2)cc1	-4.07% (inactive)	–
COc1ccc(-c2cc(C(=O)N3CCN(c4ccc(F)cc4)CC3)no2)cc1	-9.29% (inactive)	–
CCOC(=O)c1cc2n(c1N)-c1ccccc1C2=O	–	2.67 µM (active)
CC1(C(=O)Nc2cccc3cccnc23)CCN1C(=O)CCC1CCCC1 (configuration not stated)	0.774% (inactive)	–
Cc1oc(-c2ccccc2Cl)[n+]([O-])c1C	-3.14% (inactive)	–
CC(=O)NCCC(=O)Nc1cc(S(=O)(=O)N2CCOCC2)ccc1N1CCOCC1	-0.805% (inactive)	–
COC(=O)[C@@]1(Cc2ccc(OC)cc2)[C@H]2c3cc(C(=O)N4CCCC4)n(Cc4ccc(OC(F)(F)F)cc4)c3C[C@H]2CN1C(=O)c1ccccc1	4.68% (inactive)	–
CC(=O)OC(COc1ccc(F)cc1)Cn1cnc2ccccc21 (configuration not stated)	–	37.7 µM (active)
Cc1cnc(NC(=O)CSc2nnc(-c3ccc(Cl)cc3Cl)n2N)s1	–	23.8 µM (active)

SMILES	max response, negative = inhibition	Potency
CC1(C(=O)NS(=O)(=O)c2ccccc2Cl)CCN1C(=O)c1cccc(F)c1 (configuration not stated)	-14.1% (inactive)	–
O=S(=O)(NC1CCCCC1N1CCC(O)CC1)c1ccc(Cl)cc1 (configuration not stated)	-6.48% (inactive)	–
Cc1nn(-c2ccccc2)c(C)c1C(=O)OCC(=O)NC(=O)NC1CCCCC1	–	21.2 µM (active)
Cc1cc([N+](=O)[O-])c(N2CCC[C@@H]2C(=O)O)c([N+](=O)[O-])c1	-4.11% (inactive)	–
COC(=O)[C@]12CCCCC=C1N(Cc1ccco1)C(=O)[C@H](CC(=O)NCCCCc1ccccc1)C2	-4.79% (inactive)	–
CC(=O)Nc1ccc2c3c(ccc([N+](=O)[O-])c13)CC2	-1.77% (inactive)	–
Nc1nnn(CC(=O)N/N=C/c2ccc(O)cc2)n1	-3.01% (inactive)	–
COc1cccc(NC(=O)CN(C)C(=O)c2cc(Cl)nc3ccccc23)c1	-14.4% (inactive)	–
O=C(O)c1ccc(NC(=O)c2cn(-c3ccccc3)nc2-c2ccc(Cl)cc2)cc1	–	26.7 µM (active)
O=C(Nc1nc(-c2ccncc2)cs1)C1COc2ccccc2O1 (configuration not stated)	–	3.36 µM (active)
CCOc1ccc(OCC)c(NC(=O)CCS(=O)(=O)c2ccc(C)cc2)c1	-5.07% (inactive)	–
CCOc1ccc(S(=O)(=O)N2CCN(C(=S)NCC3CCCO3)CC2)cc1 (configuration not stated)	1.52% (inactive)	–
C[C@@H]1CN([C@@H](C)CO)S(=O)(=O)c2ccc(C#Cc3cccc(F)c3)cc2O[C@H]1CN(C)S(=O)(=O)c1cn(C)cn1	-28.6% (inactive)	–
CC(=O)c1ccccc1NC(=O)C1CC(=O)N(c2ccc3c(c2)OCCO3)C1 (configuration not stated)	7.84% (inactive)	–
CC1Cc2ccccc2N1C(=O)CSc1nnc(-c2ccc(S(=O)(=O)N3CCCC3)cc2)n1C (configuration not stated)	-7.29% (inactive)	–
Cc1cc(C(=O)OCC(=O)Nc2nnc(C(C)C)s2)c2ccccc2n1	-7.1% (inactive)	–
COc1cccc(Nc2nnc(SCC(=O)N3CC(=O)Nc4ccccc43)s2)c1	–	26.7 µM (active)
O=C(/C=C/NNC(=O)c1cccc(Br)c1)c1ccccc1	-5.78% (inactive)	–
Cc1nonc1C(=O)N/N=C/c1ccc(O)cc1	-1.21% (inactive)	–
CCN(CC)S(=O)(=O)c1ccc(NC(=O)c2cnc(C)cn2)cc1	1.21% (inactive)	–
COc1ccccc1-n1cn[nH]c1=S	-29.4% (inactive)	–
COC(=O)c1ccccc1N=Nc1c(C)[nH][nH]c1=O	–	23.8 µM (active)

SMILES	max response, negative = inhibition	Potency
CCOC(=O)C1(CCOc2ccccc2)CCN(Cc2cc(OC)cc(OC)c2)CC1	-2.45% (inactive)	–
CC1(C(=O)NS(=O)(=O)c2ccc(C#N)cc2)CCN1C(=O)CC1CCCC1 (configuration not stated)	1.71% (inactive)	–
O=C(NC1CCN(C(=S)Nc2ccc(Cl)cc2)CC1)C1CCCCC1	-11.1% (inactive)	–
COc1cccc(N2C(=O)CC(N3CCc4ccccc4C3)C2=O)c1 (configuration not stated)	-2.65% (inactive)	–
NC(Cc1ccccc1)c1csc(Nc2cc(Oc3ccccc3)ncn2)n1 (configuration not stated)	-8.4% (inactive)	–
Cn1nnnc1NCc1ccc(Cl)c(Cl)c1	-14% (inactive)	–
CCOC(=O)[C@]12CCCC=C1N(CCC1=CCCCC1)C(=O)[C@H](CC(=O)N1CCSCC1)C2	1.28% (inactive)	–
COC(=O)c1sc(=S)n(-c2ccccc2)c1N	–	10 µM (active)
CCc1nc2c(OCc3ccc(Cl)cc3Cl)cccn2c1N(C)C(=O)C(C)C	3.78% (inactive)	–
CCc1nc2c(OCC(=O)C(C)(C)C)cccn2c1N(C)C(=O)c1ccccc1F	-11% (inactive)	–
O=C(NCCN1CCOCC1)/C(=C/c1ccc(F)cc1)NC(=O)c1ccccc1	-12.8% (inactive)	–
O=C(NC(=S)Nc1ccc(NC(=O)c2cccs2)cc1)c1ccc([N+](=O)[O-])cc1	-4.47% (inactive)	–
O=C(CC(Cc1ccccc1)C(=O)O)NCCc1ccc2c(c1)OCO2 (configuration not stated)	-0.693% (inactive)	–
COC(=O)[C@]12CCCCC=C1N(Cc1ccc(Cl)cc1Cl)C(=O)[C@H](CC(=O)NCc1cccc3ccccc13)C2	-11% (inactive)	–
CCOC(=O)c1cnn2c(SC)ncnc12	-4.05% (inactive)	–
Nc1ccc2nn(-c3ccc(Cl)cc3)nc2c1	-7.93% (inactive)	–
CCC(=O)NC(=S)Nc1ccc(NC(=O)c2ccco2)c(Cl)c1	–	29.9 µM (active)
C=CCNC(=O)CCCC(=O)NCC=C	2.64% (inactive)	–
Cc1cc(C)cc(NC(=O)CN2C(=O)c3ccccc3C2=O)c1	-3.07% (inactive)	–
CC1(C(=O)Nc2cccc3c2CCCC3)CCN1C(=O)C1(c2ccccc2)CC1 (configuration not stated)	2.66% (inactive)	–
COc1ccc(C(=O)NNC(=O)c2cc(C)[nH]n2)cc1	-5.72% (inactive)	–
